Where “and” joins values, the source holds several entries; their conditions need not be identical. Equal entries are not always repeated. Records with an inconclusive call do not appear. Entries that show only a call come without a potency. Calls of active or inactive are those of the source. Calls follow the shape of the dose curve; as a rule, active = well fitted curve in the direction sought with a large enough effect; inconclusive = small, poorly fitted or top-dose-only effect, or another doubt; inactive = no such curve, though single readings can be large; an effect the other way counts as inactive or inconclusive.
Experiment: qHTS Screen of the MIPE 4.0 Collection Against Ewings Sarcoma (TC32) (AID 1259256); also: nearly all actives have a fitted effect of over 45% in size
Conditions: TC32 Ewing sarcoma viability, CellTiter-Glo, 48 h; series mostly up to 45.8 µM
In short: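 Here, cells in 5% FBS RPMI were exposed for two days (48 h) to compound dilutions added four hours after plating. ATP-based CellTiter-Glo luminescence measured viability, normalized to vehicle and no-cell blanks.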
Potency is read from the fitted curve at half-maximal effect.

SMILES | Potency
OC[C@@H](O)[C@@H](O)[C@H](O)[C@@H](O)CO | inactive
CC(C)N1[N]C(=C2C=c3cc(O)ccc3=N2)c2c(N)ncnc21 | 0.209 µM (active)
O=C(O)[C@H](CC(=O)N1C[C@@H]2CCCC[C@H]2C1)Cc1ccccc1 | inactive
COC(=O)[C@H](CCCN=C(N)N)NS(=O)(=O)c1ccc(C)cc1 | inactive
CC(C)(O)[C@H]1CC[C@@](C)([C@H]2[C@@H](O)C[C@@]3(C)[C@@H]4C[C@H](O[C@@H]5O[C@H](CO)[C@@H](O)[C@H](O)[C@@H]5O)[C@H]5C(C)(C)[C@@H](O[C@@H]6OC[C@@H](O)[C@H](O)[C@@H]6O)CC[C@@]56C[C@@]46CC[C@]23C)O1 | inactive
C#C[C@]1(O)CC[C@@H]2[C@@H]3CCC4=CC(=O)CC[C@@H]4[C@H]3CC[C@@]21CC | inactive
C[C@@H](Cc1cc2c(c(C(N)=O)c1)N(CCCO)CC2)NCCOc1ccccc1OCC(F)(F)F | inactive
C=C(C)[C@@H]1CC[C@]2(C(=O)O)CC[C@]3(C)[C@H](CC[C@@H]4[C@@]5(C)CC[C@H](O)C(C)(C)[C@@H]5CC[C@]43C)[C@@H]12 | inactive
O=C(O)C(=O)Nc1cccc(C2=NN=N[N]2)c1 | inactive
C#CCC(Cc1cnc2nc(N)nc(N)c2n1)c1ccc(C(=O)N[C@@H](CCC(=O)O)C(=O)O)cc1 (some centres not stated) | 0.0332 µM (active)
O=c1ccn([C@@H]2O[C@H](CO)[C@H](O)[C@@H]2F)c(=O)[nH]1 | 18.7 µM (active)
CC(C(C)N1CC(=O)NC(=O)C1)N1CC(=O)NC(=O)C1 (configuration not stated) | inactive
O=C1c2c(O)cccc2[C@@H]([C@@H]2O[C@H](CO)[C@@H](O)[C@H](O)[C@H]2O)c2cc(CO)cc(O)c21 | inactive
O=C1CSC(=O)N1C(CCc1ccncc1)COc1ccc(-c2cccc([N+](=O)[O-])c2)cc1 (configuration not stated) | 6.62 µM (active)
CCCCCCCCCCCCc1ccc(S(=O)(=O)Nc2nncs2)cc1 | inactive
CC(C)n1cnc2c(NCCc3ccc(O)cc3)nc(-c3csc4ccccc34)nc21 | 4.18 µM (active)
OCc1ccccc1O[C@@H]1O[C@H](CO)[C@H](O)[C@H](O)[C@H]1O | inactive
c1cncc(CN2CCC(n3ncc4c(N5CCOCC5)nc(-c5ccc6[nH]ccc6c5)nc43)CC2)c1 | 5.9 µM (active)
C=C1CCC2[C@](C)(CO)C(O)CC[C@]2(C)C1CC=C1C(=O)OCC1O (some centres not stated) | inactive
C[C@H](CCC(=O)O)[C@H]1CC[C@H]2[C@@H]3[C@H](O)C[C@@H]4C[C@H](O)CC[C@]4(C)[C@@H]3CC[C@]12C | inactive
O=C(O)CCCCC(CCSCc1ccccc1)SCc1ccccc1 (configuration not stated) | inactive
C[C@@]12C[C@@]3(O)O[C@@H](O1)[C@]1(COC(=O)c4ccccc4)[C@@H]3C[C@@]12O[C@@H]1O[C@H](CO)[C@@H](O)[C@H](O)[C@@H]1O | inactive
CON=C(C(=O)N[C@@H]1C(=O)N2C(C(=O)O)=C(Cn3ccc(=N)n3CCO)CS[C@H]12)c1csc(N)n1 | inactive
Cc1ccc(-n2[nH]c(C)c(N=Nc3cccc(-c4cccc(C(=O)O)c4)c3O)c2=O)cc1C | 6.62 µM (active)
Cn1cc(-c2ccc3ncc(Cc4ccc5ncccc5c4)n3n2)cn1 | inactive
CC(=O)SCC(Cc1ccccc1)C(=O)NCC(=O)OCc1ccccc1 (configuration not stated) | 0.743 µM (active)
C=C(C)[C@@H]1CC[C@]2(C)CC[C@]3(C)[C@H](CC[C@@H]4[C@@]5(C)CC[C@H](O)C(C)(C)[C@H]5CC[C@]43C)[C@@H]12 | inactive
CC(C=CC=C(C)C=CC1=C(C)CCCC1(C)C)=CC=CC=C(C)C=CC=C(C)C=CC1=C(C)CCCC1(C)C | 16.6 µM (active)

Experiment: P-glycoprotein substrates identified in KB-8-5-11 adenocarcinoma cell line, qHTS therapeutic library screen (AID 1346987); also: nearly all actives have a fitted effect of over 65% in size
Conditions: KB-8-5-11 (P-gp overexpressing) viability, CellTiter-Glo, 72 h; series mostly up to 44.5 µM
In short: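 Steps: plate 500 KB-8-5-11 cells/well in DMEM + 10% FCS (colchicine removed); pin compounds in dose-response; incubate 72 h, 37 degree C, 5% CO2; add CellTiter-Glo, 5 min; read luminescence.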

SMILES | Potency
CON=C(C(=O)N[C@@H]1C(=O)N2C(C(=O)O)=C(CSC(=O)c3ccco3)CS[C@H]12)c1csc(N)n1 | inactive
COc1cc2c(Nc3ccc(Cl)c(Cl)c3F)ncnc2cc1OCC1C[C@@H]2CN(C)C[C@H]2C1 | 18.7 µM (active)
CCn1c(=O)c2c(nc(C=Cc3ccc(OC)c(OC)c3)n2C)n(CC)c1=O | inactive
CC[C@H]1OC(=O)[C@H](C)[C@@H](O[C@H]2C[C@@](C)(OC)[C@@H](O)[C@H](C)O2)[C@H](C)[C@@H](O[C@@H]2O[C@@H](C)C[C@H](N(C)C)[C@@H]2O)[C@](C)(O)C[C@@H](C)C(=O)[C@H](C)[C@@H](O)[C@]1(C)O | inactive
Cc1nc(NC(=O)N2CCC[C@@H]2C(N)=O)sc1-c1ccnc(C(C)(C)C(F)(F)F)c1 | 6.62 µM (active)
C#Cc1cccc(Nc2ncnc3cc(OCCOC)c(OCCO)cc23)c1 | 23.5 µM (active)
O=C(Nc1ccc(Oc2ccnc3[nH]ccc23)c(F)c1)c1cccn(-c2ccc(F)cc2)c1=O | inactive
O=C(O)C[C@H](O)C[C@H](O)C=Cc1c(C2CC2)nc2ccccc2c1-c1ccc(F)cc1 | 7.43 µM (active)
COC[C@H](NC(=O)c1cnc(C)s1)C(=O)N[C@@H](COC)C(=O)N[C@@H](Cc1ccccc1)C(=O)[C@@]1(C)CO1 | 3.72 µM (active)
Cc1ccc([N+](=O)[O-])cc1S(=O)(=O)N(C)N=Cc1cnc2ccc(Br)cn12 | 0.0209 µM (active)
COc1cc(C=CC(=O)CC(=O)C=Cc2ccc(O)c(OC)c2)ccc1O | 48.1 µM (active)
OC[C@@H](O)[C@@H](O)[C@H](O)[C@@H](O)CO | inactive
CC(C)N1[N]C(=C2C=c3cc(O)ccc3=N2)c2c(N)ncnc21 | 0.105 µM (active)
O=C(O)[C@H](CC(=O)N1C[C@@H]2CCCC[C@H]2C1)Cc1ccccc1 | inactive
COC(=O)[C@H](CCCN=C(N)N)NS(=O)(=O)c1ccc(C)cc1 | inactive
CC(C)(O)[C@H]1CC[C@@](C)([C@H]2[C@@H](O)C[C@@]3(C)[C@@H]4C[C@H](O[C@@H]5O[C@H](CO)[C@@H](O)[C@H](O)[C@@H]5O)[C@H]5C(C)(C)[C@@H](O[C@@H]6OC[C@@H](O)[C@H](O)[C@@H]6O)CC[C@@]56C[C@@]46CC[C@]23C)O1 | inactive
C#C[C@]1(O)CC[C@@H]2[C@@H]3CCC4=CC(=O)CC[C@@H]4[C@H]3CC[C@@]21CC | inactive
C[C@@H](Cc1cc2c(c(C(N)=O)c1)N(CCCO)CC2)NCCOc1ccccc1OCC(F)(F)F | inactive
C=C(C)[C@@H]1CC[C@]2(C(=O)O)CC[C@]3(C)[C@H](CC[C@@H]4[C@@]5(C)CC[C@H](O)C(C)(C)[C@@H]5CC[C@]43C)[C@@H]12 | inactive
O=C(O)C(=O)Nc1cccc(C2=NN=N[N]2)c1 | inactive

SMILES | Potency
C#CCC(Cc1cnc2nc(N)nc(N)c2n1)c1ccc(C(=O)N[C@@H](CCC(=O)O)C(=O)O)cc1 (some centres not stated) | 0.0418 µM (active)
O=c1ccn([C@@H]2O[C@H](CO)[C@H](O)[C@@H]2F)c(=O)[nH]1 | inactive
CC(C(C)N1CC(=O)NC(=O)C1)N1CC(=O)NC(=O)C1 (configuration not stated) | inactive
O=C1c2c(O)cccc2[C@@H]([C@@H]2O[C@H](CO)[C@@H](O)[C@H](O)[C@H]2O)c2cc(CO)cc(O)c21 | inactive
O=C1CSC(=O)N1C(CCc1ccncc1)COc1ccc(-c2cccc([N+](=O)[O-])c2)cc1 (configuration not stated) | inactive
CCCCCCCCCCCCc1ccc(S(=O)(=O)Nc2nncs2)cc1 | inactive
CC(C)n1cnc2c(NCCc3ccc(O)cc3)nc(-c3csc4ccccc34)nc21 | 20.9 µM (active) and 20.6 µM (active)
OCc1ccccc1O[C@@H]1O[C@H](CO)[C@H](O)[C@H](O)[C@H]1O | inactive
c1cncc(CN2CCC(n3ncc4c(N5CCOCC5)nc(-c5ccc6[nH]ccc6c5)nc43)CC2)c1 | 469 nM (active) and 2.31 µM (active)
C=C1CCC2[C@](C)(CO)C(O)CC[C@]2(C)C1CC=C1C(=O)OCC1O (some centres not stated) | inactive
C[C@H](CCC(=O)O)[C@H]1CC[C@H]2[C@@H]3[C@H](O)C[C@@H]4C[C@H](O)CC[C@]4(C)[C@@H]3CC[C@]12C | inactive
O=C(O)CCCCC(CCSCc1ccccc1)SCc1ccccc1 (configuration not stated) | inactive
C[C@@]12C[C@@]3(O)O[C@@H](O1)[C@]1(COC(=O)c4ccccc4)[C@@H]3C[C@@]12O[C@@H]1O[C@H](CO)[C@@H](O)[C@H](O)[C@@H]1O | inactive
CON=C(C(=O)N[C@@H]1C(=O)N2C(C(=O)O)=C(Cn3ccc(=N)n3CCO)CS[C@H]12)c1csc(N)n1 | inactive
Cc1ccc(-n2[nH]c(C)c(N=Nc3cccc(-c4cccc(C(=O)O)c4)c3O)c2=O)cc1C | inactive
Cn1cc(-c2ccc3ncc(Cc4ccc5ncccc5c4)n3n2)cn1 | inactive
CC(=O)SCC(Cc1ccccc1)C(=O)NCC(=O)OCc1ccccc1 (configuration not stated) | inactive
C=C(C)[C@@H]1CC[C@]2(C)CC[C@]3(C)[C@H](CC[C@@H]4[C@@]5(C)CC[C@H](O)C(C)(C)[C@H]5CC[C@]43C)[C@@H]12 | inactive
CC(C=CC=C(C)C=CC1=C(C)CCCC1(C)C)=CC=CC=C(C)C=CC=C(C)C=CC1=C(C)CCCC1(C)C | inactive

From PubChem BioAssay (NCATS)
